# The full list was thinned out, with the strongest signals kept by preference.
# What was measured:
# Assay in all cases: glycan array binding signal (z-score within array); higher = stronger binding
# Settings in all cases: glycan notation: IUPAC condensed, linker removed
# Fuc(a1-2)Gal(b1-3)GlcNAc = target: Fuc(a1-2)Gal(b1-3)GlcNAc
# How it was run: (§1)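 Glycan array data were curated from 3228 arrays in the Consortium for Functional Glycomics database and kept only where the protein sequence was available. Glycan names were converted to IUPAC-condensed notation, and columns mapping to the same glycan were averaged. The binding signal is a within-array Z-score, averaged across arrays of the same protein sequence at different concentrations or buffers and across linkers. Negative Z-scores can be read as non-binding.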
# [1] = target: Fuc(a1-2)Gal(b1-3)GlcNAc(b1-2)Man(a1-3)[Fuc(a1-2)Gal(b1-3)GlcNAc(b1-2)Man(a1-6)]Man(b1-4)GlcNAc(b1-4)[Fuc(a1-6)]GlcNAc
# How it was run: as §1
# [2] = target: Fuc(a1-2)Gal(b1-4)GlcNAc(b1-2)Man
# How it was run: as §1
# [3] = target: Fuc(a1-2)Gal(b1-4)[Fuc(a1-3)]GlcNAc
# How it was run: as §1
# [4] = target: Fuc(a1-2)[Gal(a1-3)]Gal(b1-4)GlcNAc(b1-2)Man
# How it was run: as §1
# [5] = target: Fuc(a1-2)[GalNAc(a1-4)]Gal(b1-4)GlcNAc
# How it was run: as §1
# [6] = target: Gal(a1-3)Gal(b1-4)[Fuc(a1-3)]GlcNAc
# How it was run: as §1
# [7] = target: Gal(b1-3)GlcNAc(b1-2)[Gal(b1-3)GlcNAc(b1-6)]Man(a1-6)[Gal(b1-3)GlcNAc(b1-2)Man(a1-3)]Man(b1-4)GlcNAc(b1-4)GlcNAc
# How it was run: as §1
# [8] = target: Gal(b1-3)GlcNAc(b1-3)Gal(b1-4)Glc
# How it was run: as §1
# [9] = target: Gal(b1-3)GlcNAc(b1-3)GalNAc
# How it was run: as §1
# [10] = target: Gal(b1-3)GlcNAc(b1-6)GalNAc
# How it was run: as §1
# [11] = target: Gal(b1-3)[Neu5Ac(b2-6)]GalNAc
# How it was run: as §1
# [12] = target: Gal(b1-4)GlcNAc(b1-2)Man(a1-3)[Gal(b1-4)GlcNAc(b1-2)Man(a1-6)]Man(b1-4)GlcNAc(b1-4)GlcNAc
# How it was run: as §1
# [13] = target: Gal(b1-4)GlcNAc(b1-2)Man(a1-3)[Gal(b1-4)GlcNAc(b1-2)Man(a1-6)]Man(b1-4)GlcNAc(b1-4)[Fuc(a1-6)]GlcNAc
# How it was run: as §1
# [14] = target: Gal(b1-4)GlcNAc(b1-2)Man(a1-3)[GlcNAc(b1-2)Man(a1-6)]Man(b1-4)GlcNAc(b1-4)GlcNAc
# How it was run: as §1
# [15] = target: Gal(b1-4)GlcNAc(b1-2)Man(a1-3)[GlcNAc(b1-4)][Gal(b1-4)GlcNAc(b1-2)Man(a1-6)]Man(b1-4)GlcNAc(b1-4)GlcNAc
# How it was run: as §1
# [16] = target: Gal(b1-4)GlcNAc(b1-2)Man(a1-6)[GlcNAc(b1-2)Man(a1-3)]Man(b1-4)GlcNAc(b1-4)GlcNAc
# How it was run: as §1
# [17] = target: Gal(b1-4)GlcNAc(b1-3)Gal(b1-4)GlcNAc(b1-3)Gal(b1-4)GlcNAc(b1-3)Gal(b1-4)GlcNAc(b1-2)Man(a1-3)[Gal(b1-4)GlcNAc(b1-3)Gal(b1-4)GlcNAc(b1-3)Gal(b1-4)GlcNAc(b1-3)Gal(b1-4)GlcNAc(b1-2)Man(a1-6)]Man(b1-4)GlcNAc(b1-4)GlcNAc
# How it was run: as §1
# Gal(b1-6)Gal = target: Gal(b1-6)Gal
# How it was run: as §1
# [18] = target: Gal3S(b1-4)[Fuc(a1-3)]GlcNAc6S
# How it was run: as §1
# GalNAc(b1-3)Gal = target: GalNAc(b1-3)Gal
# How it was run: as §1
# GalNAc3S(b1-4)GlcNAc3S = target: GalNAc3S(b1-4)GlcNAc3S
# How it was run: as §1
# [19] = target: GlcNAc(a1-4)Gal(b1-4)GlcNAc(b1-3)Gal(b1-4)GlcNAc(b1-3)Gal(b1-4)GlcNAc
# How it was run: as §1
# [20] = target: GlcNAc(b1-2)Man(a1-3)[GlcNAc(b1-2)Man(a1-6)]Man(b1-4)GlcNAc(b1-4)[Fuc(a1-6)]GlcNAc
# How it was run: as §1
binder,measurement,setting,value
"PVL (Psathyrella velutina), Q309D1_9AGAR (protein) MSVVVISQALPVPTRIPGVADLVGFGNGGVYIIRNSLLIQVVKVINNFGYDAGGWRVEKHVRLLADTTGDNQPDVVGFGENGVWISTNNGNNTFVDPPKMVLANFAYAAGGWRVEKHIRFMADLRKTGRADIVGFGDGGIYISRNNGGGQFAPAQLALNNFGYAQGWRLDRHLRFLADVTGDGLLDVVGFGENQVYIARNSGNGTFQPAQAVVNNFCIGAGGWTISAHPRVVADLTGDRKADILGFGVAGVYTSLNNGNGTFGAVNLVLKDFGVNSGWRVEKHVRCVSSLTNKKVGDIIGFGDAGVYVALNNGNGTFGPVKRVIDNFGYNQGWRVDKHPRFVVDLTGDGCADIVGFGENSVWACMNKGDGTFGPIMKLIDDMTVSKGWTLQKTVRYAANLYL",glycan array binding signal (z-score),Fuc(a1-2)Gal(b1-3)GlcNAc,-0.372
same,glycan array binding signal (z-score),[1],-0.362
same,glycan array binding signal (z-score),[2],-0.366
same,glycan array binding signal (z-score),[3],-0.367
same,glycan array binding signal (z-score),[4],-0.372
same,glycan array binding signal (z-score),[5],-0.335
same,glycan array binding signal (z-score),[6],-0.368
same,glycan array binding signal (z-score),[7],-0.349
same,glycan array binding signal (z-score),[8],-0.359
same,glycan array binding signal (z-score),[9],-0.36
same,glycan array binding signal (z-score),[10],-0.364
same,glycan array binding signal (z-score),[11],-0.366
same,glycan array binding signal (z-score),[12],-0.369
same,glycan array binding signal (z-score),[13],-0.555
same,glycan array binding signal (z-score),[14],0.543
same,glycan array binding signal (z-score),[15],-0.369
same,glycan array binding signal (z-score),[16],0.45
same,glycan array binding signal (z-score),[17],0.956
same,glycan array binding signal (z-score),Gal(b1-6)Gal,-0.37
same,glycan array binding signal (z-score),[18],-0.344
same,glycan array binding signal (z-score),GalNAc(b1-3)Gal,-0.243
same,glycan array binding signal (z-score),GalNAc3S(b1-4)GlcNAc3S,-0.369
same,glycan array binding signal (z-score),[19],4.19
same,glycan array binding signal (z-score),[20],0.519
